These results are taken from the supplement of paper PMC13380429.

The test system of assay [1] is Vero E6 infected with SARS-CoV-2. The assay is described as follows: morphology score (similarity to uninfected cells); higher = more like uninfected cells. As to conditions: 24 h.
Assay [2] shares this test system. The assay is described as follows: SARS-CoV-2 infection rate relative to infected DMSO; higher = more infection, active = 60 or less. As to conditions: 24 h.

On to `COC(=O)Nc1ccc(-c2nc(N3CCOCC3)c3cnn(C4CCN(C(=O)OC)CC4)c3n2)cc1` (0.833333 µM), for which, in assay [1], the morphology score came out at 0.00734. The SARS-CoV-2 infection rate in assay [2] is 120% (inactive).
For `CCOC(=O)Nc1ccc(NCc2c(C)cc(C)cc2C)cc1N` (10 µM), the morphology score in assay [1] was -0.0161. Further, the SARS-CoV-2 infection rate in assay [2] is 108% (inactive).
`COc1cccc(Nc2ncnn3ccc(CN4CC[C@@H](N)[C@H](O)C4)c23)c1` (0.833333 µM) showed a morphology score in assay [1] of -0.24. For the same compound, the SARS-CoV-2 infection rate in assay [2] is 112% (inactive).
In turn, `C[C@@]1(O)[C@H](O)[C@@H](CO)O[C@H]1n1ccc(N)nc1=O` (10 µM) registered a morphology score in assay [1] of 0.0553. For the same compound, the SARS-CoV-2 infection rate in assay [2] was 103% (inactive).
The corresponding values for `Clc1cc(Cl)c(OCC#CI)cc1Cl` [haloprogin] (10 µM) are 0.57 and 32% (active).
In the same order, the values of `CC(C)CC(=O)Nc1n[nH]c2c1CN(C(=O)C1CCN(C)CC1)C2(C)C` (10 µM) are 0.099 and 113% (inactive).
The corresponding values for `CCOc1cc(C(=O)Nc2ccc(Cl)c(-c3nc4ccccc4[nH]3)c2)cc(OCC)c1OCC` (10 µM) are -0.0242 and 100% (inactive).
`C[C@]12C/C(=C/O)C(=O)C[C@@H]1CC[C@@H]1[C@@H]2CC[C@@]2(C)[C@H]1CC[C@]2(C)O` [Oxymetholone] (10 µM): the morphology score in assay [1] was -0.162. The SARS-CoV-2 infection rate in assay [2] was 120% (inactive).
The corresponding values for `Cc1cccc(C(=O)NCN2CCN(c3ccccc3C#N)CC2)c1` (10 µM) are 0.161 and 102% (inactive).
The corresponding values for `CCCCNc1cc(C(=O)O)cc(S(N)(=O)=O)c1Oc1ccccc1` [bumetanide] (10 µM) are 0.0462 and 102% (inactive).
`CCOc1ccc(Cc2cc([C@@H]3O[C@H](SC)[C@@H](O)[C@H](O)[C@H]3O)ccc2Cl)cc1` [sotagliflozin] (10 µM): the morphology score in assay [1] is -0.0387. For the same compound, the SARS-CoV-2 infection rate in assay [2] was 114% (inactive).
In assay [1], `COc1ccc(-c2csc(NC(=O)[C@H]3CCCCN3S(=O)(=O)c3ccc(C)cc3)n2)cc1` (10 µM) yielded a morphology score of 0.424. For the same compound, in assay [2], the SARS-CoV-2 infection rate is 61.5% (inactive).
In the same order, the values of `CC(C)C[C@H](NC(=O)CNC(=O)[C@H](Cc1ccc(O)cc1)NC(=O)[C@H](CO)NC(=O)[C@H](Cc1c[nH]c2ccccc12)NC(=O)[C@H](Cc1cnc[nH]1)NC(=O)[C@@H]1CCC(=O)N1)C(=O)N[C@@H](CCCNC(=N)N)C(=O)N1CCC[C@H]1C(=O)NCC(N)=O` [gonadorelin] (10 µM) are -0.182 and 104% (inactive).
The corresponding values for `c1ccc(CNCc2ccc(CN3CCCNCCNCCCNCC3)cc2)nc1` (10 µM) are 0.129 and 100% (inactive).
In assay [1], `NC(=O)c1nc(F)cnc1O` [favipiravir] (10 µM) came in with a morphology score of 0.0924. Further, in assay [2], the SARS-CoV-2 infection rate was 104% (inactive).
The corresponding values for `CCc1nc(-c2cccc(C)c2)c(-c2ccnc(NC(=O)c3ccccc3)c2)s1` (10 µM) are 0.171 and 104% (inactive).
In the same order, the values of `O=C(CCCN1CCC(n2c(=O)[nH]c3ccccc32)CC1)c1ccc(F)cc1` [benperidol] (10 µM) are -0.264 and 118% (inactive).
In the same order, the values of `C[C@@H](c1ccc2nccn2c1)n1nnc2ncc(-c3cnn(C)c3)nc21` [savolitinib] (10 µM) are -0.18 and 104% (inactive).
Take `O=C(CN1C(=O)C2(CCCC2)NC[C@H]1c1cc(F)cc(F)c1)Nc1ccc2c(c1)C[C@@]1(C2)C(=O)Nc2ncccc21` (10 µM): the morphology score in assay [1] turned out to be 0.0766. Besides, the SARS-CoV-2 infection rate in assay [2] was 101% (inactive).
In the same order, the values of `CC(C)(C)c1cc(C(C)(C)C)c(NC(=O)c2c[nH]c3ccccc3c2=O)cc1O` [ivacaftor] (10 µM) are 0.363 and 93% (inactive).
The corresponding values for `Cc1cc(-c2ccccc2)nnc1NCCN1CCOCC1` [minaprine] (10 µM) are 0.145 and 103% (inactive).
The corresponding values for `Cc1cccc(-c2n[nH]cc2-c2ccc(F)c(-c3cnn(CCO)c3)c2)n1` (10 µM) are 0.148 and 104% (inactive).
The compound `CN1CCN(c2ccc3nc(-c4c(N)c5c(F)cccc5[nH]c4=O)[nH]c3c2)CC1` [dovitinib] (10 µM) showed a morphology score in assay [1] of -0.00197. In assay [2], the SARS-CoV-2 infection rate was 102% (inactive).
In the same order, the values of `CC(=O)[C@H]1CC[C@H]2[C@@H]3CC[C@H]4C[C@](C)(O)CC[C@]4(C)[C@H]3CC[C@]12C` [ganaxolone] (10 µM) are -0.0442 and 104% (inactive).
In the same order, the values of `O=C(O)Cn1c(C(=O)Nc2nc(-c3ccccc3Cl)cs2)cc2ccccc21` (10 µM) are 0.162 and 93% (inactive).
`CCc1cccc(N(C)C(=N)Nc2cccc3ccccc23)c1` [aptiganel] (10 µM): the morphology score in assay [1] was 0.0916. Further, the SARS-CoV-2 infection rate in assay [2] was 104% (inactive).
`CC1=C(/C=C/C(C)=C/C=C/C(C)=C/C=C/C=C(C)/C=C/C=C(C)/C=C/C2=C(C)C(=O)[C@@H](O)CC2(C)C)C(C)(C)C[C@H](O)C1=O` [astaxanthin] (10 µM) showed a morphology score in assay [1] of 0.0152. For the same compound, the SARS-CoV-2 infection rate in assay [2] was 107% (inactive).
The corresponding values for `CC(=O)N(CC(O)CO)c1c(I)c(C(=O)NCCO)c(I)c(C(=O)NCC(O)CO)c1I` (stereo not given) [ioxilan] (10 µM) are 0.00249 and 114% (inactive).
`O=C(NC[C@H]1CN(c2ccc(N3CCOCC3=O)cc2)C(=O)O1)c1ccc(Cl)s1` [Rivaroxaban (Xarelto)] (10 µM): in assay [1], the morphology score worked out at 0.193. Moreover, the SARS-CoV-2 infection rate in assay [2] is 97.5% (inactive).
The corresponding values for `C=CC(=O)Nc1cccc(Nc2nc(Nc3ccc(OCCOC)cc3)ncc2F)c1` (0.833333 µM) are -0.0246 and 116% (inactive).
